Data: PubChem BioAssay (NCATS)
Inconclusive results are not listed. A call without a number means that no potency is given here. Calls of active or inactive are those of the source. Unless noted, calls come from the whole dose curve; as a rule, active = well fitted curve in the direction sought with a large enough effect; inconclusive = small, poorly fitted or top-dose-only effect, or another doubt; inactive = no such curve, though single readings can be large; an effect the other way counts as inactive or inconclusive.

Key:
[1] = target: Thyrotropin-releasing hormone receptor (Homo sapiens) (UniProt P34981); assay: qHTS for Small Molecule Agonists and Allosteric Enhancers of Human TRH Receptor: Validation Screen for Agonists (AID 493127;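 active = calcium activation more than 3 SD above the typical response in the agonist read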;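 note: intracellular calcium rise by fluo-8 fluorescence before TRH EC20 addition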); conditions: TRH receptor agonist cell assay; at 2 µM; stronger effect = higher value
How it was run: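 TRHR-expressing cells were plated overnight in serum-containing medium, then loaded with fluo-8 calcium dye at room temperature for 30 min–1.5 h. After a 10 s baseline, compound was pin-transferred and calcium fluorescence (ex 480/em 530) read kinetically for agonist response.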

[2] = Nrf2 qHTS screen for inhibitors: Validation (AID 493153; active = well fitted inhibition curve with a large enough effect in the main read-out, with a control signal flat, not every such curve was filed as active); conditions: A549 ARE-Fluc reporter, 18-24 h; Potency: luciferase luminescence; viability change: measured here: cytotoxicity max response; luciferase luminescence, at 46.1 µM (top of the series)
How it was run: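 A549 cells carrying an ARE-driven firefly luciferase reporter, in 5% FBS OPTI-MEM, were treated with compounds in concentration-response for 18-24 h at 37°C. Viability was read by CellTiter-Fluor fluorescence, then Nrf2 activity by luciferase luminescence.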

[3] = qHTS for Inhibitors of Cell Surface uPA Generation: Validation Assay (AID 493164); conditions: mouse cells, plasminogen activation; series mostly up to 38.3 µM;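 note: RAW 264.7 macrophage cells exposed to compound for 18 h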
How it was run: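 RAW 264.7, 4000 cells/well, o/n plating; cpd 7-pt 1:5 dilution 2.45 nM–38.3 uM final; 18 h, 37 C/5% CO2; ATP-Lite, 5 s luminescence exposure.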

[4] = target: Galactokinase (Homo sapiens) (UniProt P51570); assay: qHTS Validation Assay for Inhibitors of Human Galactokinase (GALK) (AID 493189); conditions: purified human GALK enzyme activity, qHTS 7-point titration; series mostly up to 57.5 µM
How it was run: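 Luminescence from leftover ATP (Kinase-Glo Plus, 10 min) served as read-out after a 1 h room-temperature reaction of 5 nM GALK, 100 uM galactose and 35 uM ATP at pH8.0.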

[5] = Validation screen for small molecules that induce DNA re-replication in SW480 colon adenocarcinoma cells (AID 504364); conditions: DNA re-replication phenotype (high-content imaging); series mostly up to 46.1 µM
How it was run: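 SW480 cells seeded at 250 per well were exposed to compound or DMSO for 48 hr at 37 C, 5% CO2, then stained with Hoechst for 40 min. DNA content per nucleus was imaged (405 nm ex, 500-530 nm em).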

[6] = target: Peptidyl-prolyl cis-trans isomerase NIMA-interacting 1 (Homo sapiens) (UniProt Q13526); assay: qHTS Validation Assay to Find Inhibitors of Pin1 (AID 504536; active = well fitted inhibition curve with a large enough effect in the polarisation, with a control signal flat, not every such curve was filed as active; the % refers to the polarisation); conditions: Pin1 fluorescence polarization peptide binding assay; series mostly up to 57.5 µM
How it was run: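 Fluorescence polarization competition: compounds (titration) displace HiFluor-488-labeled Pin1-1b peptide from Pin1 (0.3 uM final) in pH 7.5 HEPES buffer with DTT, 10 min at room temperature; %Activity normalized to no-enzyme wells, curves fitted.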

[7] = target: Phosphoglycerate kinase, glycosomal (Trypanosoma brucei brucei) (UniProt P07378); assay: qHTS Validation Assay to Find Inhibitors of Phosphoglycerate Kinase (AID 504547); conditions: enzymatic PGK inhibition, coupled luminescence read-out; series mostly up to 57.5 µM
How it was run: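 Inhibition of the enzyme is judged by a Kinase-Glo Plus luminescent signal following a one-hour incubation at room temperature. Because 1,3-BPG is unstable, it is made in situ by GAPDH at 100nM final; no-PGK wells define the baseline.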

[8] = Inducers of the Endoplasmic Reticulum Stress Response (ERSR) in human glioma: Validation (AID 504836); conditions: human glioma cells, ER stress response reporter; series mostly up to 38.3 µM
How it was run: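 ERSR induction read as luciferase luminescence (Bright-Glo, 10 min at room temperature) in stably transfected human U87-MG glioma cells exposed to compounds for 16 h, using GRP78 as sensor.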

[9] = target: Ubiquitin carboxyl-terminal hydrolase 1 (Homo sapiens) (UniProt O94782); assay: Inhibitors of USP1/UAF1: Pilot qHTS (AID 504865); conditions: purified USP1/UAF1, Ub-rhodamine cleavage fluorescence; series mostly up to 114 µM;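 note: rhodamine fluorescence freed from ubiquitin-rhodamine substrate followed over time; top concentration of the series differs between compounds; nearly all actives have a fitted effect of over 35% in size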
How it was run: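 1nM USP1/UAF1 + cpd, 15 min RT; start w/ Ub-Rho 150nM final; kinetic FL 480/540 nm, 6 reads q60 s. Buffer 50mM HEPES pH 7.8, 0.5mM EDTA, 1mM TCEP, 0.01% Tween-20, 0.1 mg/ml BSA.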

[10] = qHTS for Inhibitors of ATXN expression: Validation of Cytotoxic Assay (AID 588349); conditions: cytotoxicity counter-screen for ATXN expression inhibitors, cell viability; series mostly up to 57.1 µM
How it was run: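 HEK293 cells were dosed with titrated compounds for 72 hr at 37 degrees C. Viability was read by CellTiter Glo luminescence, with intracellular ATP as the marker of cell survival.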

[11] = qHTS for Inhibitors of ATXN expression: Validation (AID 588378); conditions: cell-based ATXN2 expression reporter assay, luminescence; series mostly up to 57.1 µM; note: nearly all actives have a fitted effect of over 75% in size
How it was run: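 Cells: HEK293-ATXN2-FFLuc, phenol-red free DMEM, 2 h attachment. Compound pin-transfer, 24 h, 37 degrees C, 5% CO2. CellTiter-Fluor 30 min, Ex405/Em525; Bright-Glo 5 min, luminescence 2 s exposure.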

[12] = target: phosphoglycerate mutase (Leishmania major) (UniProt Q4Q090); assay: qHTS Validation Assay to Find Inhibitors of Phosphoglycerate Mutase (AID 504548); conditions: biochemical enzyme activity; Potency: inhibition qHTS; series mostly up to 57.5 µM;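 note: end-point luminescence from Kinase-GloPlus after the PGAM reaction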
How it was run: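 L. major PGAM (1.25nM final) was added to substrate buffer and pinned compound, incubated 45 minutes at room temperature, then Kinase-GloPlus added; luminescence read after 10 minutes. Buffer: 100 mM TEA pH 7.6, 5 mM MgCl2, 0.01% Tween-20.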

[13] = target: DNA dC->dU-editing enzyme APOBEC-3G (Homo sapiens) (UniProt Q9HC16); assay: qHTS for inhibitors of Vif-A3G interactions: Validation (AID 588379); conditions: Vif-A3G protein interaction assay; series mostly up to 46.1 µM
How it was run: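 HeLa cells stably expressing Vif and A3G-eYFP, 700 cells/well, incubated overnight at 37 deg C, then exposed to compound overnight at 37 deg C. Inhibition of Vif-mediated degradation read as increased yellow fluorescence (Ex 488/Em 500-530) by laser-scanning cytometry.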

Thyrotropin-releasing hormone receptor (Homo sapiens), sequence (P34981 whole entry, looked up): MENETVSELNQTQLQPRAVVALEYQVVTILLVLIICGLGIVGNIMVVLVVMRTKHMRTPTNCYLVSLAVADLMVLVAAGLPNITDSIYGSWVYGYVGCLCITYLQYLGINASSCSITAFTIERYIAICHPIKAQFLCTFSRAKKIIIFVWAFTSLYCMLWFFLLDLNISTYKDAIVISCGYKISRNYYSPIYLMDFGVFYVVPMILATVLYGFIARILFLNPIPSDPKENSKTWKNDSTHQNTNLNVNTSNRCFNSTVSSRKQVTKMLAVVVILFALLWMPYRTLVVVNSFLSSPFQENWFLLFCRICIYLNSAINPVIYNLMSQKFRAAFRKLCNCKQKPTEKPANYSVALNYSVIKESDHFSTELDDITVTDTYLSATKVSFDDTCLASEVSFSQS
Peptidyl-prolyl cis-trans isomerase NIMA-interacting 1 (Homo sapiens), sequence (Q13526 whole entry, looked up): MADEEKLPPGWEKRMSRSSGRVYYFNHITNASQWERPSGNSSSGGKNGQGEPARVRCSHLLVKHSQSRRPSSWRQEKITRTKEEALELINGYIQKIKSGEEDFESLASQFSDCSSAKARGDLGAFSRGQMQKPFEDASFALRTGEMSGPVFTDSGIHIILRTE
Ubiquitin carboxyl-terminal hydrolase 1 (Homo sapiens), sequence (O94782 whole entry, looked up): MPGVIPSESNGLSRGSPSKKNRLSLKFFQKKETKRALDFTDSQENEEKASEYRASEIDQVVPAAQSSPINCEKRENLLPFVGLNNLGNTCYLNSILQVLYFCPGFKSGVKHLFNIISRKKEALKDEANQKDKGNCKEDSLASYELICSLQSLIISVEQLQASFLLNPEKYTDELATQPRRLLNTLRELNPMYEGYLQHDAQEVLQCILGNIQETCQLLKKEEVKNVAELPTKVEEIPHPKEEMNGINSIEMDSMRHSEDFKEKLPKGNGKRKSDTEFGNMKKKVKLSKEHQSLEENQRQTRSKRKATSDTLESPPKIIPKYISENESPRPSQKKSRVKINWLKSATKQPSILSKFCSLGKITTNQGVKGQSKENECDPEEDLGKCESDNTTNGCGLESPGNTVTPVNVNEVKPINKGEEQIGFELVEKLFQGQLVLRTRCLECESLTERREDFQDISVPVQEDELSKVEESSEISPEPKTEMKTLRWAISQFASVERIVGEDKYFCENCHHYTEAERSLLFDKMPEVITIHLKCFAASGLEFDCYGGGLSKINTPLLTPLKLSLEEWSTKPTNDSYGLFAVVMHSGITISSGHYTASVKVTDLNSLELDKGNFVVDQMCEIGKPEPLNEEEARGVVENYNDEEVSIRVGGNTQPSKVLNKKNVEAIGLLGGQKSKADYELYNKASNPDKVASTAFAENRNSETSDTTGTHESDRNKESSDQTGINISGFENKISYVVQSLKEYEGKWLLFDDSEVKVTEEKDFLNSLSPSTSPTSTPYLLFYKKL
Phosphoglycerate kinase, glycosomal (Trypanosoma brucei brucei), sequence (P07378 whole entry, looked up): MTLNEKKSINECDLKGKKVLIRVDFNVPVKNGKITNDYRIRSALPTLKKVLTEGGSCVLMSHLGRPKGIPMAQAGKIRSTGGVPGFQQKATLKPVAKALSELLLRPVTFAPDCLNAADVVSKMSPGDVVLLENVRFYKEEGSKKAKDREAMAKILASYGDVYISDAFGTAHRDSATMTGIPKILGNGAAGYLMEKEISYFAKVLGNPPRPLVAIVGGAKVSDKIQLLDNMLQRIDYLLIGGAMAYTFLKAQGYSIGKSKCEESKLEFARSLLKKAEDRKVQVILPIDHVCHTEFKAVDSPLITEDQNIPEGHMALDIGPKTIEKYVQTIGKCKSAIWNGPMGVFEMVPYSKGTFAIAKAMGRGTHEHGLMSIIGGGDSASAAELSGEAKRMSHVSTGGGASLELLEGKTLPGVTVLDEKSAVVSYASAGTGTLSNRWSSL
Galactokinase (Homo sapiens), sequence (P51570 whole entry, looked up): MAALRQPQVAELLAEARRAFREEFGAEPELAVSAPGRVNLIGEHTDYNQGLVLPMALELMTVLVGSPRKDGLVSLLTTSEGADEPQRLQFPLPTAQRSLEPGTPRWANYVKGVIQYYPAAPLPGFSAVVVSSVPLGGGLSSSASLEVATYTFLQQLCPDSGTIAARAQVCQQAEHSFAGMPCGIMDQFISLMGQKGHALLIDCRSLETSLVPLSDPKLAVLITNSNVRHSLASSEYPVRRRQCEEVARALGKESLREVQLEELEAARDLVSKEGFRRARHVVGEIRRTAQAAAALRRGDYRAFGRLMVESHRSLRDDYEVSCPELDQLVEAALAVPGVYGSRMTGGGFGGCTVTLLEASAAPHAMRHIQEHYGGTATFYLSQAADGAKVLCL
phosphoglycerate mutase (Leishmania major), sequence (Q4Q090 1-553): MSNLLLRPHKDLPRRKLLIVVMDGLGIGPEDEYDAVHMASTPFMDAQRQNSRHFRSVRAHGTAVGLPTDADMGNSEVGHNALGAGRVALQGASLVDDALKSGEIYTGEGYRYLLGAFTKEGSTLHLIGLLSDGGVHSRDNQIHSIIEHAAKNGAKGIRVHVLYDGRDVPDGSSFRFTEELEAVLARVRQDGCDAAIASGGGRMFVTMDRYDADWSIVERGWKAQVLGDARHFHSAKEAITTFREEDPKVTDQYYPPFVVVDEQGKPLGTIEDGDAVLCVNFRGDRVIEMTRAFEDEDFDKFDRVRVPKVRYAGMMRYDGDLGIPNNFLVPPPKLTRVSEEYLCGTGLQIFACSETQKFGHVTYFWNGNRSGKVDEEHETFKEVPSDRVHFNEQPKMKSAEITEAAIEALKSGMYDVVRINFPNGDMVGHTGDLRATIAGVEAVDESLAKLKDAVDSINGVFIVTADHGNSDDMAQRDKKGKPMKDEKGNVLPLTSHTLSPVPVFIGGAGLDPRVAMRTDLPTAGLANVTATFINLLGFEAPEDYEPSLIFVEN
DNA dC->dU-editing enzyme APOBEC-3G (Homo sapiens), sequence (Q9HC16 whole entry, looked up): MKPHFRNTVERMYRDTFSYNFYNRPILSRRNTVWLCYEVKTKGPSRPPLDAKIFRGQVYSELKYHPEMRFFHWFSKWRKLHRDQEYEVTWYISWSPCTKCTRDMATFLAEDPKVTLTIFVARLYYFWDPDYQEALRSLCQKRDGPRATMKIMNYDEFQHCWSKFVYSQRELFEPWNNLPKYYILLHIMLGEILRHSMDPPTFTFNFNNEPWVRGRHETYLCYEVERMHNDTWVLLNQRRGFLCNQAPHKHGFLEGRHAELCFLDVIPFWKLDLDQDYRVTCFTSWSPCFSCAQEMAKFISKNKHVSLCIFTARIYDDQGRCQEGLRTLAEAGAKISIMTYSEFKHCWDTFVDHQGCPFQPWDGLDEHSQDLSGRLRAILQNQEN

Which activation [1] does the source give for `C#CCN[C@H](C)Cc1ccccc1` here?
Its activation is 1.31% (inactive).

And the Potency [2]?
Its Potency is “inactive”.

And the viability change [2]?
Its viability change is 0.263%.

And the outcome [3]?
The outcome was “inactive”.

And the outcome [4]?
The outcome was “inactive”.

And the Potency [5]?
Its Potency is “inactive”.

And the Potency [6]?
The Potency was “inactive”.

And the Potency [7]?
Its Potency is “inactive”.

And the outcome [8]?
Its outcome is “inactive”.

And the Potency [9]?
Its Potency is “inactive”.

What about the Potency [10] of the same compound?
The Potency was “inactive”.

What about the Potency [11] of the same compound?
Its Potency is “inactive”.

With `COC(=O)N1CCN(C(=O)Cc2ccc(Cl)c(Cl)c2)C(CN2CCCC2)C1` (stereo not given) as the compound, how does the activation [1] read?
The activation was 0.875% (inactive).

And the Potency [2]?
The Potency was “inactive”.

What about the viability change [2] of the same compound?
Its viability change is 0.492%.

What about the outcome [3] of the same compound?
Its outcome is “inactive”.

What about the outcome [4] of the same compound?
The outcome was “inactive”.

And the Potency [5]?
Its Potency is “inactive”.

And the Potency [6]?
Its Potency is “inactive”.

What about the Potency [7] of the same compound?
The Potency was “inactive”.

And the Potency [12]?
Its Potency is “inactive”.

And the outcome [8]?
Its outcome is “inactive”.

What about the Potency [9] of the same compound?
The Potency was “inactive”.

Which results are given for `CC(C)(C)c1o[nH]c(=O)c1CC(N)C(=O)O` (stereo not given)?
activation [1]: 0.625% (inactive); Potency [2]: inactive; viability change [2]: 8%; outcome [3]: inactive; outcome [4]: inactive; Potency [5]: inactive; Potency [6]: inactive; Potency [12]: inactive; outcome [8]: inactive; Potency [9]: inactive; Potency [10]: inactive; Potency [11]: inactive

For `CC(N)Cc1c[nH]c2ccc(O)cc12` (stereo not given), which activation [1] is on record?
The activation was 1.38% (inactive).

And the Potency [2]?
Its Potency is “inactive”.

What about the viability change [2] of the same compound?
The viability change was -2.01%.

What about the outcome [3] of the same compound?
The outcome was “inactive”.

What about the outcome [4] of the same compound?
Its outcome is “inactive”.

What about the Potency [5] of the same compound?
The Potency was “inactive”.

What about the Potency [6] of the same compound?
Its Potency is “inactive”.

And the Potency [7]?
Its Potency is “inactive”.

And the outcome [8]?
Its outcome is “inactive”.

What about the Potency [9] of the same compound?
Its Potency is “inactive”.

What about the Potency [10] of the same compound?
Its Potency is “inactive”.

What about the Potency [11] of the same compound?
The Potency was “inactive”.

With `CN1CCc2cccc(Cl)c2CC1` as the compound, how does the activation [1] read?
Its activation is 1.31% (inactive).

What about the Potency [2] of the same compound?
The Potency was “inactive”.

And the viability change [2]?
The viability change was 2.9%.

What about the outcome [3] of the same compound?
The outcome was “inactive”.

And the outcome [4]?
The outcome was “inactive”.

What about the Potency [5] of the same compound?
The Potency was “inactive”.

What about the Potency [6] of the same compound?
The Potency was “inactive”.

And the Potency [7]?
Its Potency is “inactive”.

And the Potency [12]?
The Potency was “inactive”.

What about the outcome [8] of the same compound?
Its outcome is “inactive”.

What about the Potency [9] of the same compound?
The Potency was “inactive”.

And the Potency [10]?
Its Potency is “inactive”.

And the Potency [11]?
Its Potency is “inactive”.

For `CCCCCCC(C)(C)c1ccc([C@@H]2C[C@H](O)CC[C@H]2CCCO)c(O)c1`, which activation [1] is on record?
Its activation is 1.06% (inactive).

And the Potency [2]?
Its Potency is “inactive”.

And the viability change [2]?
Its viability change is 3.03%.

And the outcome [3]?
Its outcome is “inactive”.

And the outcome [4]?
The outcome was “inactive”.

And the Potency [5]?
Its Potency is “inactive”.

What about the Potency [6] of the same compound?
The Potency was “inactive”.

And the Potency [7]?
Its Potency is “inactive”.

And the Potency [12]?
The Potency was “inactive”.

And the outcome [8]?
The outcome was “inactive”.

For `NC(CCCCCP(=O)(O)O)C(=O)O` (stereo not given), which activation [1] is on record?
The activation was 0.312% (inactive).

What about the Potency [2] of the same compound?
Its Potency is “inactive”.

And the viability change [2]?
Its viability change is 13.6%.

What about the outcome [3] of the same compound?
Its outcome is “inactive”.

What about the outcome [4] of the same compound?
The outcome was “inactive”.

And the Potency [5]?
Its Potency is “inactive”.

And the Potency [6]?
The Potency was “inactive”.

What about the Potency [7] of the same compound?
Its Potency is “inactive”.

What about the Potency [12] of the same compound?
The Potency was “inactive”.

What about the outcome [8] of the same compound?
Its outcome is “inactive”.

And the Potency [9]?
The Potency was “inactive”.

What about the Potency [10] of the same compound?
Its Potency is “inactive”.

What about the Potency [11] of the same compound?
The Potency was “inactive”.

What does the source list for `C[N+](C)(C)CC#CCN1CCCC1=O`?
activation [1]: 57.8% (active); Potency [2]: inactive; viability change [2]: 2.69%; outcome [3]: inactive; outcome [4]: inactive; Potency [5]: inactive; Potency [6]: inactive; Potency [7]: inactive; Potency [12]: inactive; outcome [8]: inactive; Potency [9]: inactive; Potency [10]: inactive; Potency [11]: inactive; outcome [13]: inactive

Which activation [1] does the source give for `COc1ccc2c(c1)C13CCCCC1C(C2)N(C)CC3` (stereo not given) here?
Its activation is 1.06% (inactive).

What about the Potency [2] of the same compound?
The Potency was “inactive”.

And the viability change [2]?
The viability change was 4.34%.

And the outcome [3]?
The outcome was “inactive”.

What about the outcome [4] of the same compound?
Its outcome is “inactive”.

And the Potency [5]?
The Potency was “inactive”.

And the Potency [6]?
Its Potency is “inactive”.

What about the Potency [7] of the same compound?
The Potency was “inactive”.

And the outcome [8]?
The outcome was “inactive”.

What about the Potency [9] of the same compound?
Its Potency is “inactive”.

And the Potency [10]?
The Potency was “inactive”.

Which results are given for `NCCCP(=O)(O)O`?
activation [1]: 0.562% (inactive); Potency [2]: inactive; viability change [2]: 0.331%; outcome [3]: inactive; outcome [4]: inactive; Potency [5]: inactive; Potency [6]: inactive; Potency [12]: inactive; outcome [8]: inactive; Potency [9]: inactive; Potency [10]: inactive; Potency [11]: inactive
